Screens: PubChem BioAssay, National Center for Advancing Translational Sciences (NCATS)
In the library only some 9.2% were active in any assay of this set; here they are far more common.
ELG1 genotox: qHTS screen for small molecules that induce genotoxicity in human embryonic kidney (HEK293T) cells expressing luciferase-tagged ELG1; HEK293T ELG1-luciferase reporter, luminescence, 16 h; Potency, µM (titrated, usually from 46 µM), inactives show at the top dose activity change, positive = activation, actives largely listed as activators; 330,000 tested, 1.3% active; AID 504466, 2011; further: % of control where 0% means no effect; nearly all actives have a fitted effect of over 60% in size
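Reporter readout depends on ELG1 protein level, which increases with genetic stress. After 16 hr compound exposure at 37 °C, luciferase activity was quantified using ONE-Glo.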
FLuc modulator: qHTS profiling assay for firefly luciferase inhibitor/activator using purifed enzyme and Km concentrations of substrates (counterscreen for miR-21 project); purified FLuc, Km substrates, luminescence inhibition; Potency, µM (doses to about 57.5 µM), without a hit: top-dose activity change, negative = inhibition, usual class: inhibitors; 360,000 tested, 6.9% active; AID 588342, 2011;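 further: plate controls were vehicle for no effect and reference inhibitor for full effect; nearly all actives have a fitted effect of over 55% in size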
Target sequence (P08659 whole entry, looked up): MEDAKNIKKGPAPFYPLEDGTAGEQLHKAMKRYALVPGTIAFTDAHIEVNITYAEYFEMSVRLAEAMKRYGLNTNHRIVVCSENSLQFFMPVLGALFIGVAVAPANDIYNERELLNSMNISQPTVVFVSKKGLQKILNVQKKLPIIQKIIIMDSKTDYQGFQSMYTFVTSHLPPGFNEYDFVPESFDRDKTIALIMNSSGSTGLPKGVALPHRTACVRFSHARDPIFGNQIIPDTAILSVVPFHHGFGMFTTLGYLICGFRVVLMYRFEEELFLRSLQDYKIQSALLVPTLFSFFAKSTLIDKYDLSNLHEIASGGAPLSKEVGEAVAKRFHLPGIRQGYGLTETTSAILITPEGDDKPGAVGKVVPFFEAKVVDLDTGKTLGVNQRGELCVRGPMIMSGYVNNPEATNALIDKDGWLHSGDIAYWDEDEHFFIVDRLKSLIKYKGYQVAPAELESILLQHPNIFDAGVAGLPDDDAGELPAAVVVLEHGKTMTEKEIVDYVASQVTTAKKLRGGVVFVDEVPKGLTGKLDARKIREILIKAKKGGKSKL
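Biochemical qHTS of compounds, final roughly 60 µM downward over six points, against 10 nM purified firefly luciferase using Km concentrations of substrates (10 uM D-luciferin, 10 uM ATP) in Tris acetate pH 7.5 buffer; luminescence output.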
SMN2 splice up: qHTS Assay for Enhancers of SMN2 Splice Variant Expression; HEK293 SMN2-luciferase splicing reporter, luminescence, 30-36 h; Potency, µM (doses to about 46.1 µM), without a hit: at the highest dose activity change, positive = activation, usual class: activators; 210,000 tested, 2.8% active; AID 1458, 2008; further: % of control where 0% means no effect; nearly all actives have a fitted effect of over 55% in size
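qHTS luciferase splicing reporter: luminescence rises when SMN2 exon 7 is included in transfected HEK293 cells. Compound exposure lasted 30-36 h at 37C, with 4.5 mM final sodium butyrate as control, followed by a ONE-Glo read.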
Rab9 prom act: qHTS Assay for Rab9 Promoter Activators. Huh7 Rab9 promoter-luciferase reporter, luminescence, 24 h. 320,000 tested, 2.8% active. Potency, µM (doses to about 9.22 µM), without a hit: top-dose activation, negative = inhibition, usual class: activators. AID 485297, 2010; further: % of control where 0% means no effect; nearly all actives have a fitted effect of over 60% in size
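Huh7 cells stably carrying Rab9 promoter–luciferase reporter, plated 1500 cells/well, compound added after 2 h and incubated 24 h at 37 °C; luciferase luminescence then read after 10 min with detection reagent.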
NPC1 prom act: qHTS Assay for NPC1 Promoter Activators; Potency, µM (top dose mostly 9.22 µM), without a hit: at the highest dose activation, most hits filed as activators; Huh7 NPC1 promoter luciferase reporter, 24 h; AID 485313, 2010; 320,000 tested, 2.4% active; further: % of control where 0% means no effect; nearly all actives have a fitted effect of over 60% in size
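In 1536-well qHTS, Huh7 cells harboring an NPC1 promoter–luciferase construct received compound for 24 h; activation was quantified by luminescence following luciferase reagent addition.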
ELG1 DNA repair: qHTS screen for small molecules that inhibit ELG1-dependent DNA repair in human embryonic kidney (HEK293T) cells expressing luciferase-tagged ELG1 | HEK293T ELG1-luciferase reporter, luminescence, 16 h; DNA damage induced by 5-fluorouridine | Potency, µM (top dose mostly 46.1 µM), without a hit: top-dose activity change, negative = inhibition, actives largely listed as inhibitors | 330,000 tested, 2.3% active | AID 504467, 2011; further: on the % scale 0 is the no-effect control and ±100 the full control effect; nearly all actives have a fitted effect of over 55% in size
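Luminescence from the luciferase reporter, measured 30 min after ONE-Glo reagent at room temperature, was the read-out. Beforehand, 2,000 cells per well were exposed for 16 hr at 37 °C to 5-fluorouridine together with compound or vehicle.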
Starred values were filed as active, the others as inactive. The call rests on the fitted dose curve; in most records, active means well fitted curve in the direction sought with a large enough effect; inconclusive means small, poorly fitted or top-dose-only effect, or another doubt; inactive means no such curve, though single readings can be large; an effect the other way counts as inactive or inconclusive. Potency means the concentration at half of the fitted maximal effect.

Screening COc1ccc(OC)c(NC(=O)c2cc(S(=O)(=O)N(C)C)ccc2N2CCCC2)c1 returned ELG1 genotox 5%, FLuc modulator 4%, Rab9 prom act 1%, NPC1 prom act -3% and ELG1 DNA repair -12%.
Cc1ccc(-c2cc(C(F)F)n3ncc(C(=O)N4CCc5ccccc54)c3n2)cc1 was read as ELG1 genotox 16%, FLuc modulator 0%, SMN2 splice up -36%, Rab9 prom act -27%, NPC1 prom act -21% and ELG1 DNA repair 21µM*.
Screening Cc1ccc(/C=N/Nc2ccnc3cc(Cl)ccc23)c(C)c1 returned ELG1 genotox -7%, FLuc modulator -18%, SMN2 splice up -85%, Rab9 prom act -10%, NPC1 prom act -10% and ELG1 DNA repair 18µM*.
Cc1cccc(-n2cnc3sc(C)c(C)c3c2=O)c1 was read as ELG1 genotox 8%, FLuc modulator -12%, Rab9 prom act 12%, NPC1 prom act 1% and ELG1 DNA repair inconclusive.
For O=C(N/N=C/c1ccc2c(c1)OCO2)C(O)c1ccccc1 (stereo not drawn) the results were ELG1 genotox 0%, FLuc modulator inconclusive, SMN2 splice up 93%, Rab9 prom act inconclusive, NPC1 prom act 18% and ELG1 DNA repair inconclusive.
Screening Clc1ccccc1CN1CCN(/N=C/C=C\c2ccco2)CC1 returned ELG1 genotox 13%, FLuc modulator 17µM*, SMN2 splice up 20%, Rab9 prom act inconclusive, NPC1 prom act 13% and ELG1 DNA repair inconclusive.
O=C(O)c1ccc(NC(=O)c2ccccc2NC(=O)c2ccccc2Cl)cc1 was read as ELG1 genotox 1%, FLuc modulator 19µM*, Rab9 prom act -2%, NPC1 prom act -2% and ELG1 DNA repair 10%.
O=[N+]([O-])c1ccc(/C=N/Nc2ccccn2)cc1 was read as ELG1 genotox 9%, FLuc modulator -18%, Rab9 prom act inconclusive, NPC1 prom act inconclusive and ELG1 DNA repair inconclusive.
For COc1ccc(C2CC(c3ccccc3)=NN2c2ccc(S(N)(=O)=O)cc2)cc1OC (stereo not drawn) the results were ELG1 genotox 1%, FLuc modulator -1%, SMN2 splice up -1%, Rab9 prom act -3%, NPC1 prom act -5% and ELG1 DNA repair -20%.
O=C(Nc1ccc(Nc2ccccc2)cc1)c1ccccc1F was read as ELG1 genotox inconclusive, FLuc modulator 12µM*, Rab9 prom act inconclusive, NPC1 prom act inconclusive and ELG1 DNA repair inconclusive.
Screening O=S(=O)(c1ccc2c(c1)OCCO2)N1CCC(c2nc3ccc(Cl)cc3[nH]2)CC1 returned ELG1 genotox -20%, FLuc modulator 3%, Rab9 prom act 1%, NPC1 prom act 0% and ELG1 DNA repair 18µM*.
For CCn1nccc1C(=O)Nc1ccc(C(=O)OC(C)C)cc1 the results were ELG1 genotox 15%, FLuc modulator 19µM*, Rab9 prom act inconclusive, NPC1 prom act inconclusive and ELG1 DNA repair 18%.
Screening Cc1cccc(NC(=O)c2nc[nH]c2C(=O)NCCCNC(=O)c2[nH]cnc2C(=O)Nc2cccc(C)c2)c1 returned ELG1 genotox -13% and ELG1 DNA repair 9.2µM*.
`Cc1cc([N+](=O)[O-])nn1CCCC(=O)Nc1cccc(Cl)c1Cl` gave ELG1 genotox -6%, FLuc modulator -1%, SMN2 splice up -18%, Rab9 prom act 1%, NPC1 prom act 7% and ELG1 DNA repair -13%.
`O=C(Nc1ccccc1C(=O)Nc1nnc(C(F)(F)F)s1)c1ccccc1` gave ELG1 genotox -14%, FLuc modulator inconclusive, Rab9 prom act -39%, NPC1 prom act -31% and ELG1 DNA repair 4.6µM*.
For CCOC(=O)c1c(C)[nH]c(C(=O)OCc2ccccc2F)c1C the results were ELG1 genotox 1.6µM*, FLuc modulator 2.7µM*, Rab9 prom act 1.6µM*, NPC1 prom act 1.6µM* and ELG1 DNA repair inconclusive.
`COC(=O)CSc1nnc(-c2cccc(NC(=O)c3ccc(C)cc3)c2)n1C` gave ELG1 genotox -2%, FLuc modulator 24µM*, SMN2 splice up -35%, Rab9 prom act 0%, NPC1 prom act 2% and ELG1 DNA repair 0%.
For Cc1ccc(NC(=O)COc2ccc(-c3nnco3)cc2)cc1S(=O)(=O)N1CCOCC1 the results were ELG1 genotox -16%, FLuc modulator inconclusive, SMN2 splice up -22%, Rab9 prom act -2%, NPC1 prom act -13% and ELG1 DNA repair 18µM*.
`O=c1cc(O)c2sc3nc4c(c(C(F)(F)F)c3c2[nH]1)CCCCC4` gave ELG1 genotox 2%, FLuc modulator 17µM*, Rab9 prom act 5%, NPC1 prom act -2% and ELG1 DNA repair 16%.
Screening CCOC(=O)CNC(=O)O[C@H]1C(=O)c2ccc(OC)cc2O[C@@H]1c1ccc2c(c1)OCO2 returned SMN2 splice up 24%.
`CC(C)c1ccccc1-n1c(SCC(=O)N2CCc3ccccc3C2)nc2ccccc2c1=O` gave ELG1 genotox -16%, FLuc modulator 3%, SMN2 splice up -93%, Rab9 prom act -1%, NPC1 prom act -5% and ELG1 DNA repair 26µM*.
O=C(N/N=C/c1cccs1)c1cc(-c2ccc3ccccc3c2)n[nH]1 was read as ELG1 genotox 0%, FLuc modulator -16%, SMN2 splice up -1%, Rab9 prom act -9%, NPC1 prom act 7% and ELG1 DNA repair -21%.
For COc1ccc(Nc2nc(-c3sc(N)nc3C)cs2)cc1 the results were ELG1 genotox inconclusive, FLuc modulator 13µM*, SMN2 splice up 18%, Rab9 prom act 22%, NPC1 prom act inconclusive and ELG1 DNA repair inconclusive.
`C/C(=N/NC(=O)c1ccccc1)c1ccc(NC(=O)C(F)(F)F)cc1` gave ELG1 genotox inconclusive, FLuc modulator 5%, SMN2 splice up 4%, Rab9 prom act inconclusive, NPC1 prom act 17% and ELG1 DNA repair inconclusive.
For O=c1c2ccc([N+](=O)[O-])cc2ncn1CCOc1cccc(Br)c1 the results were ELG1 genotox -13%, FLuc modulator -6%, SMN2 splice up -57%, Rab9 prom act 10%, NPC1 prom act -4% and ELG1 DNA repair 18µM*.
CNC(=O)c1ccc(C)c(NC(=O)C2=C(C)OCCS2)c1 was read as ELG1 genotox 1%, FLuc modulator 0%, Rab9 prom act 1%, NPC1 prom act 1% and ELG1 DNA repair 24%.
Screening FC(F)(F)c1cccc(-c2nc(-c3ccncc3)no2)c1 returned ELG1 genotox 18%, FLuc modulator 15µM*, Rab9 prom act inconclusive, NPC1 prom act inconclusive and ELG1 DNA repair inconclusive.
